Experiment [1] in a line: NCI Yeast Anticancer Drug Screen. Data for the rad50 strain (AID 155).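 Further: 0% = growth of vehicle-only cultures of the same strain.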 The following applies: S. cerevisiae rad50 strain growth inhibition, hits give high values. The gist of the method: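 Growth of the mutant yeast was measured after compound exposure and referenced to vehicle-treated cultures.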
A short description of experiment [2]: NCI Yeast Anticancer Drug Screen. Data for the mec2-1 strain (AID 157). The following applies: S. cerevisiae mec2-1 strain, hits give high values. The method in brief: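 Yeast mec2-1 mutant treated with compound. Readout: growth inhibition vs vehicle controls.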
Experiment [3] can be described thus: NCI Yeast Anticancer Drug Screen. Data for the sgs1 mgt1 strain (AID 161).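 Further: 0% = growth of cultures given vehicle only.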 The following applies: S. cerevisiae sgs1 mgt1 strain, hits give high values. The gist of the method: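 Test agents were incubated with a DNA-repair-mutant yeast strain. Growth was then read and compared against vehicle-treated controls.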
Experiment [4] can be described thus: NCI Yeast Anticancer Drug Screen. Data for the cln2 rad14 strain (AID 165).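 Further: 0% = growth equal to vehicle treated cultures.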 The following applies: S. cerevisiae cln2 rad14 strain, hits give high values. The method in brief:
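cln2 rad14 yeast strain; compound exposure; growth inhibition read vs vehicle controls.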

Experiment [5] is described as follows: NCI Yeast Anticancer Drug Screen. Data for the bub3 strain (AID 167). The following applies: S. cerevisiae bub3 mutant strain, hits give high values. The method in brief: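 Whole-cell yeast assay. The mutant strain was incubated with compounds, and growth inhibition was determined by comparison with vehicle-treated cells.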
Experiment [6] is described as follows: NCI Yeast Anticancer Drug Screen. Data for the mlh1 rad18 strain (AID 175). The following applies: S. cerevisiae mlh1 rad18 strain growth inhibition, hits give high values. The method in brief:
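Yeast w/ defined DNA-repair lesions; compound exposure; growth vs vehicle controls → % inhibition.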

[7] abbreviates: at 5.0 µM (retest, dose inferred, filed as 0.5).
The mark [8] stands for this setting: at 50.0 µM (retest, dose inferred, filed as 5.0).

The panel holds about 79,000 compounds, 15% with a hit somewhere; the sample as a whole holds those more often. Unmarked numbers belong to inactive results. Activity calls are given as the source filed them. No stated cut-off is given here; in the data, active means growth inhibition above about 70%; inactive means the rest.

Regarding `CC1=C(C#N)C(=O)N(C)C(=O)C1(Cl)Cl`, the growth inhibition in experiment [1] (setting [7]) was -2%; in experiment [1] (setting [8]), -12%; in experiment [1] (at 50.0 µM), -1.3%; in experiment [2] (setting [7]), 0%; in experiment [2] (setting [8]) it was -2%; in experiment [2] (at 50.0 µM) it was -8.1%. Further, the growth inhibition in experiment [3] (setting [7]) was 1%; in experiment [3] (setting [8]) it was -3%; in experiment [3] (at 50.0 µM), -7.45%; in experiment [4] (setting [7]), 0%; in experiment [4] (setting [8]) it was -12%; in experiment [4] (at 50.0 µM), 14.6%. The growth inhibition was 3% in experiment [5] (setting [7]); 4% in experiment [5] (setting [8]); 5.05% in experiment [5] (at 50.0 µM); 1% in experiment [6] (setting [7]); -3% in experiment [6] (setting [8]); 9.45% in experiment [6] (at 50.0 µM).
Consider `O=[N+]([O-])c1ccc(/C=N\OCc2cscn2)cc1`, for which the growth inhibition in experiment [1] (setting [7]) is 3%; in experiment [1] (setting [8]), 46%; in experiment [1] (at 50.0 µM), 76.7% (active); in experiment [2] (setting [7]) it was -11%; in experiment [2] (setting [8]) it was 74% (active); in experiment [2] (at 50.0 µM) it was 55.5%. In addition, the growth inhibition was -10% in experiment [3] (setting [7]); 73% (active) in experiment [3] (setting [8]); 62.4% in experiment [3] (at 50.0 µM); 0% in experiment [4] (setting [7]); 31% in experiment [4] (setting [8]); -13.4% in experiment [4] (at 50.0 µM). Also, the growth inhibition was -6% in experiment [5] (setting [7]); 88% (active) in experiment [5] (setting [8]); -19.4% in experiment [5] (at 50.0 µM); 11% in experiment [6] (setting [7]); 79% (active) in experiment [6] (setting [8]); 71% (active) in experiment [6] (at 50.0 µM).
Take `CC1=C(C(=O)Nc2ccccc2)C(c2ccc(Cl)c(Cl)c2)C(C(=O)Nc2ccccc2)=C(C)N1`: the growth inhibition in experiment [1] (setting [7]) is 26%; in experiment [1] (setting [8]), 26%; in experiment [1] (at 50.0 µM), 89% (active); in experiment [2] (setting [7]), 21%; in experiment [2] (setting [8]), 21%; in experiment [2] (at 50.0 µM), 92.8% (active). In addition, the growth inhibition in experiment [3] (setting [7]) is 29%; in experiment [3] (setting [8]), 29%; in experiment [3] (at 50.0 µM), 91.1% (active); in experiment [4] (setting [7]), 8%; in experiment [4] (setting [8]), 8%; in experiment [4] (at 50.0 µM), 91% (active). For the same molecule, the growth inhibition is 1% in experiment [5] (setting [7]); 1% in experiment [5] (setting [8]); 91.5% (active) in experiment [5] (at 50.0 µM); 25% in experiment [6] (setting [7]); 25% in experiment [6] (setting [8]); 90.6% (active) in experiment [6] (at 50.0 µM).
Take `CN(NC(=O)/C(=C/c1cc(Cl)cc(Cl)c1O)NC(=O)c1ccccc1)c1cnn(-c2ccccc2)c(=O)c1Cl`: the growth inhibition in experiment [1] (setting [7]) is 15%; in experiment [1] (setting [8]), 43%; in experiment [1] (at 50.0 µM), 52.9%; in experiment [2] (setting [7]), 3%; in experiment [2] (setting [8]), 36%; in experiment [2] (at 50.0 µM), 39.2%. In addition, the growth inhibition in experiment [3] (setting [7]) is -4%; in experiment [3] (setting [8]), 45%; in experiment [3] (at 50.0 µM), 59.1%; in experiment [4] (setting [7]), -6%; in experiment [4] (setting [8]) it was 47%; in experiment [4] (at 50.0 µM), 55.6%. Further, the growth inhibition is -13% in experiment [5] (setting [7]); 43% in experiment [5] (setting [8]); 60% in experiment [5] (at 50.0 µM); -7% in experiment [6] (setting [7]); 62% in experiment [6] (setting [8]); 67% in experiment [6] (at 50.0 µM).
With `CC(C)Cc1cc2c(cc1O)CCC1C2CC[C@@]2(C)C1CC[C@@H]2O` (stereo not given in full), the growth inhibition is -10% in experiment [1] (setting [7]); 97% (active) in experiment [1] (setting [8]); 75.8% (active) in experiment [1] (at 50.0 µM); -17% in experiment [2] (setting [7]); 95% (active) in experiment [2] (setting [8]); 80.4% (active) in experiment [2] (at 50.0 µM). For the same molecule, the growth inhibition in experiment [3] (setting [7]) is -12%; in experiment [3] (setting [8]), 97% (active); in experiment [3] (at 50.0 µM), 86.5% (active); in experiment [4] (setting [7]), -22%; in experiment [4] (setting [8]), 98% (active); in experiment [4] (at 50.0 µM) it was 89.3% (active). The growth inhibition in experiment [5] (setting [7]) is -34%; in experiment [5] (setting [8]) it was 97% (active); in experiment [5] (at 50.0 µM) it was 87% (active); in experiment [6] (setting [7]) it was -11%; in experiment [6] (setting [8]), 97% (active); in experiment [6] (at 50.0 µM), 88.4% (active).
As to `CCOC(=O)N1C=C(C(=O)OC)C(c2ccccc2)C(C(=O)OC)=C1`, the growth inhibition is 4% in experiment [1] (setting [7]); 6% in experiment [1] (setting [8]); -15.2% in experiment [1] (at 50.0 µM); 0% in experiment [2] (setting [7]); 20% in experiment [2] (setting [8]); -9.35% in experiment [2] (at 50.0 µM). Also, the growth inhibition was 5% in experiment [3] (setting [7]); 14% in experiment [3] (setting [8]); -6.3% in experiment [3] (at 50.0 µM); -5% in experiment [4] (setting [7]); 4% in experiment [4] (setting [8]); 32.6% in experiment [4] (at 50.0 µM). Besides, the growth inhibition is 8% in experiment [5] (setting [7]); 35% in experiment [5] (setting [8]); -4.25% in experiment [5] (at 50.0 µM); 2% in experiment [6] (setting [7]); 20% in experiment [6] (setting [8]); 1.25% in experiment [6] (at 50.0 µM).
For `N#CSCCl`, the growth inhibition is 0% in experiment [1] (setting [7]); 42% in experiment [1] (setting [8]); 91.7% (active) in experiment [1] (at 50.0 µM); 5% in experiment [2] (setting [7]); 75% (active) in experiment [2] (setting [8]); 92% (active) in experiment [2] (at 50.0 µM). The growth inhibition in experiment [3] (setting [7]) was -2%; in experiment [3] (setting [8]) it was 20%; in experiment [3] (at 50.0 µM), 93.8% (active); in experiment [4] (setting [7]), 1%; in experiment [4] (setting [8]), 61%; in experiment [4] (at 50.0 µM) it was 91% (active). The growth inhibition was -4% in experiment [5] (setting [7]); 93% (active) in experiment [5] (setting [8]); 92.3% (active) in experiment [5] (at 50.0 µM); 3% in experiment [6] (setting [7]); 87% (active) in experiment [6] (setting [8]); 92% (active) in experiment [6] (at 50.0 µM).
Turning to `COc1ccc(C(CN2CCOCC2)C(C)=O)cc1OC` (stereo not given), the growth inhibition in experiment [1] (setting [7]) is 7%; in experiment [1] (setting [8]) it was 81% (active); in experiment [1] (at 50.0 µM) it was 72.4% (active); in experiment [2] (setting [7]), 12%; in experiment [2] (setting [8]) it was 93% (active); in experiment [2] (at 50.0 µM), 70.1% (active). Further, the growth inhibition in experiment [3] (setting [7]) is 13%; in experiment [3] (setting [8]), 85% (active); in experiment [3] (at 50.0 µM), 88.5% (active); in experiment [4] (setting [7]), 7%; in experiment [4] (setting [8]), 40%; in experiment [4] (at 50.0 µM), 23.6%. The growth inhibition was 10% in experiment [5] (setting [7]); 92% (active) in experiment [5] (setting [8]); 69.7% in experiment [5] (at 50.0 µM); 5% in experiment [6] (setting [7]); 93% (active) in experiment [6] (setting [8]); 87.2% (active) in experiment [6] (at 50.0 µM).
Turning to `CCCOC1(C)CC(c2cc(OC)c(OC)c(OC)c2)c2cc3c(cc2O1)OCO3` (stereo not given), the growth inhibition in experiment [1] (setting [7]) was 5%; in experiment [1] (setting [8]), 96% (active); in experiment [1] (at 50.0 µM), 5.1%; in experiment [2] (setting [7]), 5%; in experiment [2] (setting [8]) it was 100% (active); in experiment [2] (at 50.0 µM), 7.75%. For the same molecule, the growth inhibition is 5% in experiment [3] (setting [7]); 99% (active) in experiment [3] (setting [8]); -2.6% in experiment [3] (at 50.0 µM); 4% in experiment [4] (setting [7]); 99% (active) in experiment [4] (setting [8]); 34.7% in experiment [4] (at 50.0 µM). For the same molecule, the growth inhibition in experiment [5] (setting [7]) was 5%; in experiment [5] (setting [8]), 99% (active); in experiment [5] (at 50.0 µM) it was 3.15%; in experiment [6] (setting [7]) it was 2%; in experiment [6] (setting [8]), 99% (active); in experiment [6] (at 50.0 µM), 18.9%.
`COc1ccc(C2(O)c3ccccc3C(=O)C2c2ccccn2)cc1` (stereo not given): the growth inhibition in experiment [1] (setting [7]) is 99% (active); in experiment [1] (setting [8]), 10%; in experiment [1] (at 50.0 µM), 99% (active); in experiment [2] (setting [7]) it was 98% (active); in experiment [2] (setting [8]) it was -5%; in experiment [2] (at 50.0 µM), 99% (active). Moreover, the growth inhibition in experiment [3] (setting [7]) is 98% (active); in experiment [3] (setting [8]), -1%; in experiment [3] (at 50.0 µM), 99.3% (active); in experiment [4] (setting [7]), 97% (active); in experiment [4] (setting [8]), -1%; in experiment [4] (at 50.0 µM) it was 98.8% (active). In addition, the growth inhibition in experiment [5] (setting [7]) is 99% (active); in experiment [5] (setting [8]) it was 7%; in experiment [5] (at 50.0 µM) it was 99.3% (active); in experiment [6] (setting [7]) it was 99% (active); in experiment [6] (setting [8]), 4%; in experiment [6] (at 50.0 µM), 98.9% (active).

These data come from PubChem BioAssay (NCI).
